PubChem BioAssay (NCATS)
Inconclusive results are not listed. Active and inactive are the calls of the source. Unless noted, calls follow the shape of the dose curve; as a rule, active = well fitted curve in the direction sought with a large enough effect; inconclusive = small, poorly fitted or top-dose-only effect, or another doubt; inactive = no such curve, though single readings can be large; an effect the other way counts as inactive or inconclusive.

What was measured:
[1] = molecular target: DNA polymerase III PolC-type (Bacillus subtilis (strain 168)) (UniProt P13267); experiment: qHTS Validation Assay for the Inhibitors of DNA Replication in Gram-Positive Bacteria (AID 485295);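 also: reconstituted holoenzyme with PolC plus beta clamp SSB and primase; PicoGreen fluorescence of double-stranded DNA made on primed circular M13 template; series mostly up to about 57 µM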
Procedure, shortened: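 Double-stranded DNA product detected by PicoGreen fluorescence after EDTA quench. Compound incubated with B. subtilis holoenzyme (PolC, beta subunit, SSB, primase) before substrate addition; primed replication of M13Gori with dNTPs and NTPs at room temperature; DMSO defines 0% inhibition.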

[2] = molecular target: Tumor susceptibility gene 101 protein (Homo sapiens) (UniProt Q99816); experiment: qHTS Validation Assay for Iinhibitors of HIV-1 Budding by Blocking the Interaction of PTAP/TSG101 (AID 485342; calls by dose curve)
Sequence of Tumor susceptibility gene 101 protein (Homo sapiens) (Q99816 whole entry, looked up, the tested form may be a part): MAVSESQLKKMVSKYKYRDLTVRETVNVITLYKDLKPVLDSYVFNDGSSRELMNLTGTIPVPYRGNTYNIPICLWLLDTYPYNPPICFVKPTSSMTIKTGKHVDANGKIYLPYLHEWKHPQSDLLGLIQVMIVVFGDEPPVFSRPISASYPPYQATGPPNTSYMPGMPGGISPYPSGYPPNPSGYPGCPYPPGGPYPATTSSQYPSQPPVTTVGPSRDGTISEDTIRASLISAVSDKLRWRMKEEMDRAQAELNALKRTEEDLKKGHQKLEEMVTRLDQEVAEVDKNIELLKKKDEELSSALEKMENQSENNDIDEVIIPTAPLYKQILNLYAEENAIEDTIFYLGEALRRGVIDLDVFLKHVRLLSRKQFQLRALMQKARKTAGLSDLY
Procedure, shortened: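 Fluorescence polarization of 50 nM FITC-PTAP peptide bound to 10 uM Tsg101 binding domain was read after 20 min room-temperature incubation with compounds, in 10 mM HEPES pH 7.5, 0.15 M NaCl, 0.01% Tween 20.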

[3] = molecular target: Beta-2 adrenergic receptor (Homo sapiens) (UniProt P07550); experiment: qHTS validation assay of beta-arrestin-biased ligands of beta2-adrenergic receptor (AID 485366)
Sequence of Beta-2 adrenergic receptor (Homo sapiens) (P07550 whole entry, looked up): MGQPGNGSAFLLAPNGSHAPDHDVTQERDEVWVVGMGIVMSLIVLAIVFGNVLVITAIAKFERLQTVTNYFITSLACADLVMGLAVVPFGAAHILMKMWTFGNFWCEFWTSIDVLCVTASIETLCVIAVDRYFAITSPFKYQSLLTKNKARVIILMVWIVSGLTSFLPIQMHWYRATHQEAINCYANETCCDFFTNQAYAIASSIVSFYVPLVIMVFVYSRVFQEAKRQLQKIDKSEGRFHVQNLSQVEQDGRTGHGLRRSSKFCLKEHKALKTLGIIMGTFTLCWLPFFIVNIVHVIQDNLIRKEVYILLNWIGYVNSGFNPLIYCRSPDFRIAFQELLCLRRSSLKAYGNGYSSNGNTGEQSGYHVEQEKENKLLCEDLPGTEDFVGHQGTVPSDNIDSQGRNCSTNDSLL
Procedure, shortened: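 Values derive from curve-fitted %Activity of a luminescent beta-arrestin recruitment reporter; compounds tested up to 46 microM on Tango cells for 18 hr at 37 degrees C, 5% CO2.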

[4] = Quantitative high throughput screen for delayed death inhibitors of the malarial parasite plastid, 96 hour incubation (AID 488745);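 also: luciferase-expressing P. falciparum in erythrocytes at 2% hematocrit and 0.1% parasitemia; series mostly up to about 29 µM; nearly all actives have a fitted effect of over 70% in size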
Procedure, shortened: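 Infected erythrocytes were added to compound in Albumax-supplemented RPMI 1640 at 0.1% parasitemia and 2% hematocrit (final), incubated 96 h at 37 C under 5% CO2, then luciferase reagent was added and luminescence measured.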

[5] = Quantitative high throughput screen for delayed death inhibitors of the malarial parasite plastid, 48 hour incubation (AID 488752); also: nearly all actives have a fitted effect of over 65% in size
Procedure, shortened: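 Readout is firefly luciferase luminescence from a reporter integrated into the parasite genome, with lower signal taken as inhibited growth. Infected red cells (0.1% parasitemia, 2% hematocrit final) are cultured with compound for one 48 h cycle at 37 C.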

[6] = molecular target: Thioredoxin reductase 1, cytoplasmic (Rattus norvegicus) (UniProt O89049); experiment: qHTS Assay for Substrates of Mammalian Selenoprotein Thioredoxin Reductase 1 (TrxR1) (AID 488772);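 also: NADPH fluorescence in the first read after selenite addition and not the 8 min delta; series mostly up to about 57 µM; a drop in NADPH fluorescence below the no-compound background marks a TrxR1 substrate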
Procedure, shortened: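 Quantitative HTS in Tris-HCl buffer at pH 7.5 with EDTA and Tween-20, using rat TrxR1, 400 uM NADPH and 400 uM selenite (final). A fall in initial NADPH fluorescence relative to background marked substrate behaviour.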

[7] = molecular target: Thioredoxin reductase 1, cytoplasmic (Rattus norvegicus) (UniProt O89049); experiment: qHTS Assay for Inhibitors of Mammalian Selenoprotein Thioredoxin Reductase 1 (TrxR1) (AID 488773); conditions: Potency: inhibition; also: nearly all actives have a fitted effect of over 40% in size; also: potency is read from the fitted curve at half-maximal effect
Procedure, shortened: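 Steps: enzyme (90 nM) plus NADPH (400 uM final), 5 min at ~22 deg C; compound added, 15 min; selenite (400 uM final) added; fluorescence followed for 8 min. Concentration-response curves derived from the normalized delta values.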

[8] = molecular target: Flap endonuclease 1 (Homo sapiens) (UniProt P39748); experiment: qHTS Validation Assay for the Inhibitors of Human Flap endonuclease 1 (FEN1) (AID 488816)
Sequence of Flap endonuclease 1 (Homo sapiens) (P39748 whole entry, looked up): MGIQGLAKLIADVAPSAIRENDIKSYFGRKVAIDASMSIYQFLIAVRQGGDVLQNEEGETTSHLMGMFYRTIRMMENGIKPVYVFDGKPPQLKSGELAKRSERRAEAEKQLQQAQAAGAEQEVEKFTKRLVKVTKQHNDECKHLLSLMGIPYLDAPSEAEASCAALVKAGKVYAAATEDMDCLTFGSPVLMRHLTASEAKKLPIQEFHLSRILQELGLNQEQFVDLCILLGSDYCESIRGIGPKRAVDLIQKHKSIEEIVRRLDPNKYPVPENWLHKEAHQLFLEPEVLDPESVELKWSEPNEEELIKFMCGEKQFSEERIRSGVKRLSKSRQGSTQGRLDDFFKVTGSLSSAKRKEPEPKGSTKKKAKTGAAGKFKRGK
Procedure, shortened: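 FEN1, dispensed as a 10 nM reagent, was preincubated with pin-transferred compounds for 15 min at room temperature before substrate was added (50 nM final). Plates were read at 0 and 15 min, and a four-parameter Hill equation was fitted to the concentration-response data.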

[9] = molecular target: Chromobox protein homolog 1 (Homo sapiens) (UniProt P83916); experiment: qHTS Validation Assay for Inhibitors of HP1-beta Chromodomain Interactions with Methylated Histone Tails (AID 488953);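 also: loss of AlphaScreen luminescence from HP1-beta binding biotinylated H3K9me3 peptide; series mostly up to about 110 µM; nearly all actives have a fitted effect of over 50% in size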
Sequence of Chromobox protein homolog 1 (Homo sapiens) (P83916 whole entry, looked up): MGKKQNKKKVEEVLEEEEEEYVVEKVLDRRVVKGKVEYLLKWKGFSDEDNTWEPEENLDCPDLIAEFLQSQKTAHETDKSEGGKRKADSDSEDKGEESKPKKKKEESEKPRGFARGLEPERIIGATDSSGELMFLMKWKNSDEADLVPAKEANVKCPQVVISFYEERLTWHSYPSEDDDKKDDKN
Procedure, shortened: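 50 nM HP1-beta + 50 nM biotin-H3(1-18)K9me3, PBS pH 7.4, 0.01% Tween-20, 30 min RT; compound added, 30 min RT; AlphaScreen beads 10 ug/mL final, 30 min dark; luminescence read.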

[10] = molecular target: Methanococcus maripaludis chaperonin (MmCpn) (UniProt Q6LX38); experiment: High-Throughput Screening for Modulators of Cytosolic Chaperonin Activity: MmCpn Primary Screen (AID 488978);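 also: 50 nM MmCpn enzyme hydrolysing 30 µM ATP at 37 °C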
Sequence of Methanococcus maripaludis chaperonin (MmCpn) (Q6LX38 1-543): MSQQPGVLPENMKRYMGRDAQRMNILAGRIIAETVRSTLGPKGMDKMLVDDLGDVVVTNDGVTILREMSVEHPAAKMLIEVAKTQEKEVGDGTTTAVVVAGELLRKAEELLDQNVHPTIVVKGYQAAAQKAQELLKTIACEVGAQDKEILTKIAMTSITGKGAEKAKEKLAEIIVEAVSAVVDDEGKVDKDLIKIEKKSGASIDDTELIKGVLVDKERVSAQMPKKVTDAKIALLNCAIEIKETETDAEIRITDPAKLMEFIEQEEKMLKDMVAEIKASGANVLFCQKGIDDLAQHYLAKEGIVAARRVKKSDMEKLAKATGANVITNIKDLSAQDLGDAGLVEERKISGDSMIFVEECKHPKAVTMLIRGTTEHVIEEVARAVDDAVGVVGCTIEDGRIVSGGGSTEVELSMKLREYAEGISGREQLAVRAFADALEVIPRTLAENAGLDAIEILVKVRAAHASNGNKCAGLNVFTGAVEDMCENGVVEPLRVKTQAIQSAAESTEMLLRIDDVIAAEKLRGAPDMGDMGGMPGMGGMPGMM
Procedure, shortened: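 ATPase activity of 50 nM MmCpn was assayed with 30 uM ATP, 10 minutes at 37C, after a 5 min compound preincubation at room temperature. ADP production was read as HTRF emission at 590 and 665 nm.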

[11] = molecular target: Transient receptor potential cation channel subfamily V member 1 (Homo sapiens) (UniProt Q8NER1); experiment: HTS Assay for Compounds that Act as Enhancers of the Vanilloid Receptor 1 (AID 488979)
Sequence of Transient receptor potential cation channel subfamily V member 1 (Homo sapiens) (Q8NER1 whole entry, looked up): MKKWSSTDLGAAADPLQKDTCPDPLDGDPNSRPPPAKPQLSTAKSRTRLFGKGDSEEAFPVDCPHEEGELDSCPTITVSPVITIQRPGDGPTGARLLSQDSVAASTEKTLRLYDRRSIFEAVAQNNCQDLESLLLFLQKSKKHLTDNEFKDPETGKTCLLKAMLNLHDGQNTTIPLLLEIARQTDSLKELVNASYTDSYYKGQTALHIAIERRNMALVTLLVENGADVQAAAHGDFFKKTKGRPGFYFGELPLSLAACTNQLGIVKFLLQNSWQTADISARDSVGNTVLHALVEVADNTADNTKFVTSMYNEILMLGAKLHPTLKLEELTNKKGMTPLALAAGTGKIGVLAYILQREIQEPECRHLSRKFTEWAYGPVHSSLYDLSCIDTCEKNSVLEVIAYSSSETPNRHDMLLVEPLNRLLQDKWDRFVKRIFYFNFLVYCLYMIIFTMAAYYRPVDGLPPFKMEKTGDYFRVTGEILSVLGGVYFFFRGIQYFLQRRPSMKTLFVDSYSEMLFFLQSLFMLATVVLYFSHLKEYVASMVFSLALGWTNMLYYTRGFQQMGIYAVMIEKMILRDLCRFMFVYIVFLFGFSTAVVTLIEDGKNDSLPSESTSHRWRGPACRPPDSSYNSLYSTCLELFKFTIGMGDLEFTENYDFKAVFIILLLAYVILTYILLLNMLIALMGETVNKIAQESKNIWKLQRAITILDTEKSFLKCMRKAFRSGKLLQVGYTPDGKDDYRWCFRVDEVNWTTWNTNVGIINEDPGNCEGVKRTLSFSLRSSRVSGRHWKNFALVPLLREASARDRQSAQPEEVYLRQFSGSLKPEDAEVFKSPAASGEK
Procedure, shortened: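 TRPV1-expressing cells loaded with Fluo-8 calcium dye; compounds added and calcium influx read kinetically for 3 min (agonist phase), then capsaicin at EC20 added and read 2 min more for enhancement. Fluorescence ex 480/em 520 nm.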

[12] = molecular target: Thyrotropin receptor (Homo sapiens) (UniProt P16473); experiment: qHTS Assay for Antagonists of the Thyroid Stimulating Hormone Receptor (AID 488980); also: series mostly up to about 58 µM
Sequence of Thyrotropin receptor (Homo sapiens) (P16473 whole entry, looked up): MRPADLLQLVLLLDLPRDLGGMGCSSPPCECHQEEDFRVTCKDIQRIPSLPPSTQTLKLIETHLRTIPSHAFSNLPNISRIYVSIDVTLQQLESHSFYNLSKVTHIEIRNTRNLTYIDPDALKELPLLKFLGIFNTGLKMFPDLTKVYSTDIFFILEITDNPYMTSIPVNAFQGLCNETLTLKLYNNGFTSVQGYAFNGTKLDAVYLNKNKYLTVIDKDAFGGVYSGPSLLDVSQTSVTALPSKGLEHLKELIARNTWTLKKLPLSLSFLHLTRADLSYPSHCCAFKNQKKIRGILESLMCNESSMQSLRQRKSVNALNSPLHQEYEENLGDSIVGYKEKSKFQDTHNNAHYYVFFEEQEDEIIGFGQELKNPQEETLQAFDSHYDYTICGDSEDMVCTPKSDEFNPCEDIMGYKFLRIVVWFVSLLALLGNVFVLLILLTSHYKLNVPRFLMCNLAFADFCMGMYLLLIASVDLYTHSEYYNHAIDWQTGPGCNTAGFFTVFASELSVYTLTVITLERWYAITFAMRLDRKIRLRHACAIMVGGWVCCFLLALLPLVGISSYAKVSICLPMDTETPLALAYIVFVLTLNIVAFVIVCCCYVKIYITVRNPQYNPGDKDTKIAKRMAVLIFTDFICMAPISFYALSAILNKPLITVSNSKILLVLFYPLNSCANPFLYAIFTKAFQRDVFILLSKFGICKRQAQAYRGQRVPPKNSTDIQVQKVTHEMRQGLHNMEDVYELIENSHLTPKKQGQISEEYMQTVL
Procedure, shortened: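 Inhibition of cAMP raised by EC80 TSH (4 nM final) was read by HTRF, with lysate cAMP competing against cAMP-d2 for cryptate antibody after 30 min at room temperature. The cells were transfected HEK293 held in phosphodiesterase inhibitor RO 20-1724 at 70 uM.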

[13] = molecular target: D(1A) dopamine receptor (Homo sapiens) (UniProt P21728); experiment: HTS Assay for Allosteric Agonists of the Human D1 Dopamine Receptor: Primary Screen for Agonists (AID 488981)
Sequence of D(1A) dopamine receptor (Homo sapiens) (P21728 whole entry, looked up): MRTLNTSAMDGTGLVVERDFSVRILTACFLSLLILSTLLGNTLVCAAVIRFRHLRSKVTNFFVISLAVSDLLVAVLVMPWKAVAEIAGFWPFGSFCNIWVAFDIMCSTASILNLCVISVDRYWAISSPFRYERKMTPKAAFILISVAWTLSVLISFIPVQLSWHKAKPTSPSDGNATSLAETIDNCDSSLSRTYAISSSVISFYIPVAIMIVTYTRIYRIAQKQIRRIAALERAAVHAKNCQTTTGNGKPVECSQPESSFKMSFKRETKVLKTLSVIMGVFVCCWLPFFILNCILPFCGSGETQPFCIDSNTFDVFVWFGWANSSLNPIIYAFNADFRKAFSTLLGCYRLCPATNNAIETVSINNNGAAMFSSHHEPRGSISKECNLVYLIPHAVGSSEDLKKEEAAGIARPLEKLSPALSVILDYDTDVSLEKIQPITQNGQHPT
Procedure, shortened: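 Tetracycline-induced HEK293 T-REx cells force-coupled to calcium signalling were incubated overnight at 30 C and dye-loaded at room temperature. Calcium flux over 180 s after compound addition flagged agonists; a further 180 s read after EC20 dopamine flagged potentiators.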

[14] = molecular target: D(1A) dopamine receptor (Homo sapiens) (UniProt P21728); experiment: HTS Assay for Allosteric Agonists of the Human D1 Dopamine Receptor: Primary Screen for Antagonists (AID 488983);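 also: calcium flux response to an EC80 dopamine challenge measured with no-wash dye; nearly all actives have a fitted effect of over 65% in size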; also: potency is read from the fitted curve at half-maximal effect
Procedure, shortened: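 Cells are induced with tetracycline and incubated overnight at 30 C, then loaded with calcium dye for 30 to 90 minutes at room temperature. Compound addition is followed by a 180 s read, then an EC80 dopamine addition and another 180 s read.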

[15] = molecular target: ATP-dependent 6-phosphofructokinase (Trypanosoma brucei brucei) (UniProt O15648); experiment: qHTS Assay to Find Inhibitors of T. brucei phosphofructokinase: hit validation (AID 492961);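 also: luminescence reports ADP formed as PFK phosphorylates fructose-6-phosphate with ATP; series mostly up to about 51 µM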
Procedure, shortened: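 Percent activity derived from corrected luminescence, normalized between 0x and 1x enzyme controls, then fitted to concentration-response curves. Conditions: 1.25 nM PFK, 0.1 mM ATP, 0.5 mM F6P, 45 min RT.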

[16] = Validation screen for small molecules that induce genotoxicity in human embryonic kidney (HEK293T) cells expressing luciferase-tagged ELG1 (AID 493106); also: potency is read from the fitted curve at half-maximal effect
Procedure, shortened: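 Luminescence from an ELG1-luciferase fusion serves as the read-out, rising when genetic stress elevates ELG1 protein. HEK293T reporter cells (2,000 per well) received 23 nL compound, incubated 16 hr at 37 °C, then ONE-Glo for 30 min at room temperature.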

[17] = qHTS Validation Assay to Find Inhibitors of Chronic Active B-Cell Receptor Signaling (AID 485345; active = well fitted curve in the direction sought with a large enough effect in the main read-out, with a control signal flat, not every such curve was filed as active)
Procedure, shortened: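 TMD8 ABC-DLBCL cells with dox-inducible green luciferase–IκBα fusion and red native luciferase; compounds 46 uM–3 nM, 4 h at 37C with doxycycline in 0.5% FBS IMDM. Green/red ratio normalized to basal and 10 uM MG-132.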

[18] = molecular target: ATP-dependent 6-phosphofructokinase (Trypanosoma brucei brucei) (UniProt O15648); experiment: qHTS Validation Assay to Find Inhibitors of T. brucei phosphofructokinase (AID 485368); conditions: outcome: dose series up to 57.5 µM
Procedure, shortened: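 Enzyme reaction in triethanolamine buffer pH 8.0 with 5 mM MgCl2, 0.01% Tween20 and 0.1% BSA; PFK 1.25 nM, F6P 0.5 mM, ATP 0.1 mM, 45 min RT. ADP quantified by ADP-Glo.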

[19] = molecular target: M-phase phosphoprotein 8 (Homo sapiens) (UniProt Q99549); experiment: qHTS Validation Assay for Inhibitors for MPP8 Chromodomain Interactions with Methylated Histone Tails (AID 488949);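 also: AlphaScreen signal from MPP8 chromodomain bound to biotinylated H3K9me3 peptide; top concentration of the series differs between compounds; nearly all actives have a fitted effect of over 55% in size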
Sequence of M-phase phosphoprotein 8 (Homo sapiens) (Q99549 whole entry, looked up): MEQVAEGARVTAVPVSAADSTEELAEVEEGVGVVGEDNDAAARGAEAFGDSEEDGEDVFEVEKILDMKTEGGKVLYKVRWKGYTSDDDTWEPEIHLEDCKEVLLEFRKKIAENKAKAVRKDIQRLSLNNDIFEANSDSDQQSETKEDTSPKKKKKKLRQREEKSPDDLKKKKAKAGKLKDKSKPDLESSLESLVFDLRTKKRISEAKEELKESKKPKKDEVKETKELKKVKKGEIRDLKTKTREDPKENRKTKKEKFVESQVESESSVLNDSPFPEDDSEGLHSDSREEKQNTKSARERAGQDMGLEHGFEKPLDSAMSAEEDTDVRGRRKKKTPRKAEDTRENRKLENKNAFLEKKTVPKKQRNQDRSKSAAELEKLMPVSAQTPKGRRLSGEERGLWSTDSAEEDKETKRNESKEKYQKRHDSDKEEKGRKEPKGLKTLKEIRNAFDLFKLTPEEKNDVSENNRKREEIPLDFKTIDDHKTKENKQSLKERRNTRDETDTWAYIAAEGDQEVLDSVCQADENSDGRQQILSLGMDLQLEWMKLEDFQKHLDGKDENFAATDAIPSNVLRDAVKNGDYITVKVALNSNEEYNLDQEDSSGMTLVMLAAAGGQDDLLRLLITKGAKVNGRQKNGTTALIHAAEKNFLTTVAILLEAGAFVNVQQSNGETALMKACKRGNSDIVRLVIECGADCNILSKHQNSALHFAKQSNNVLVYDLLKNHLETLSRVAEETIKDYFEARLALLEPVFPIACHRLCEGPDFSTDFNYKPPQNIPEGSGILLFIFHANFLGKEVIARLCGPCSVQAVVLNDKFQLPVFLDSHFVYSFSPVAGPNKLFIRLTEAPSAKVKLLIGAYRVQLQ
Procedure, shortened: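 AlphaScreen proximity signal from streptavidin donor and Ni-chelate acceptor beads (10 ug/mL each) reported binding of MPP8 to trimethyl-K9 H3(1-18) peptide, both at 50 nM. The complex formed 30 min before a 30 min compound exposure at room temperature, in PBS pH 7.4.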

Measured: Potency

O=c1n(CCCN2CCN(c3cccc(Cl)c3)CC2)nc2ccccn12
active: [14] 11.2 µM
not listed: [17] | [18] | [19]
inactive: all other assays above

O=C(Nc1nc2ccccc2n1CCN1CCOCC1)c1cccc([N+](=O)[O-])c1
not listed: [4] | [5] | [9] | [11] | [12] | [15] | [18] | [19]
inactive: all other assays above

Cc1cnc(NC(=O)C2=C(O)c3ccccc3S(=O)(=O)N2C)s1
not listed: [7] | [8] | [11] | [12] | [15] | [17] | [18] | [19]
inactive: all other assays above

CCc1ccc(CCOc2ccc(CC3SC(=O)NC3=O)cc2)nc1 (configuration not stated)
inactive: [15]

Cc1oncc1C(=O)Nc1ccc(C(F)(F)F)cc1
active: [16] 2.06 µM
not listed: [4] | [5] | [17] | [19]
inactive: all other assays above

CCCc1nn(C)c2c(=O)[nH]c(-c3cc(S(=O)(=O)N4CCN(C)CC4)ccc3OCC)nc12
inactive: [15]

C#Cc1cccc(Nc2ncnc3cc(OCCOC)c(OCCOC)cc23)c1
inactive: [15]

Cn1cnc([N+](=O)[O-])c1Sc1ncnc2nc[nH]c12
active: [7] 15 µM
not listed: [5] | [15] | [17] | [19]
inactive: all other assays above

CCOC(=O)N1CCC(=C2c3ccc(Cl)cc3CCc3cccnc32)CC1
not listed: [4] | [5] | [9] | [12] | [15] | [17] | [18]
inactive: all other assays above

CC(c1cc2ccccc2s1)N(O)C(N)=O (configuration not stated)
inactive: [15]

NC(N)=NC(=O)c1nc(Cl)c(N)nc1N
not listed: [4] | [5] | [6] | [8] | [15] | [17]
inactive: all other assays above

CCCc1nc2c(C)cc(-c3nc4ccccc4n3C)cc2n1Cc1ccc(-c2ccccc2C(=O)O)cc1
inactive: [15]

Cc1cccc(-c2[nH]c(C(C)(C)C)nc2-c2ccc3nccnc3c2)n1
not listed: [4] | [5] | [11] | [12] | [15] | [18]
inactive: all other assays above

NNCCc1ccccc1
not listed: [16] | [17] | [18] | [19]
inactive: all other assays above

Cc1c(C)c2c(c(C)c1O)CCC(C)(COc1ccc(CC3SC(=O)NC3=O)cc1)O2 (configuration not stated)
inactive: [15]

O=C1CCc2cc(OCCCCc3nnnn3C3CCCCC3)ccc2N1
not listed: [15] | [17] | [18] | [19]
inactive: all other assays above
